This note sets out measurements from PubChem BioAssay (NCI).

Some test systems named below: SK-MEL-2 melanoma; EKVX NSCLC; SN12C renal; UO-31 renal; TK-10 renal; ACHN renal; CAKI-1 renal; A498 renal; CCRF-CEM leukemia; MOLT-4 leukemia; SR leukemia; RPMI-8226 leukemia; OVCAR-8 ovarian; OVCAR-5 ovarian; OVCAR-4 ovarian; SK-OV-3 ovarian; IGROV1 ovarian; OVCAR-3 ovarian; HS 578T breast; NCI/ADR-RES ovarian.
Test in all cases: NCI-60 one-dose screen, 48 h (100 = growth as untreated, 0 = no growth, -100 = all killed)
Holding throughout (details): 10 µM unless noted

Molecules are shown by their SMILES. About 83,000 compounds went through this panel and 20% of them were active in at least one assay; those are over-represented in the sample as a whole.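 Testing used 96-well plates and a 48-hour single-concentration exposure. Example: -40 means 40% of the starting cells died.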 A number with no mark means an inactive call. Active and inactive are the calls of the source. Rule for the calls: active = growth percent below 10; inactive = the rest.

Regarding `CCN(C)S(=O)(=O)Nc1cccc(Nc2ncnc3cc(NC(=O)CCl)ccc23)c1Cl`, the growth in the assay on SK-MEL-2 melanoma is 17.7%; in the assay with EKVX NSCLC it was 18.4%; with SN12C renal, -27.9% (active); in the assay on UO-31 renal, -87.4% (active); with TK-10 renal, 1.2% (active); with ACHN renal it was -67.8% (active). In addition, the growth in the assay on CAKI-1 renal was -15.4% (active); in the assay with A498 renal, 81.7%; in the assay on CCRF-CEM leukemia, 5.63% (active); with MOLT-4 leukemia, 5.41% (active); with SR leukemia, 6.73% (active); in the assay on RPMI-8226 leukemia, -6.79% (active). Besides, the growth was 2.03% (active) in the assay with OVCAR-8 ovarian; -17.5% (active) in the assay on OVCAR-5 ovarian; 14.9% in the assay on OVCAR-4 ovarian; 23.4% in the assay with SK-OV-3 ovarian; -7.09% (active) in the assay with IGROV1 ovarian; -65.1% (active) in the assay with OVCAR-3 ovarian. Moreover, the growth is 13.4% in the assay with HS 578T breast and 59.3% in the assay with NCI/ADR-RES ovarian.
In the case of `COC(=O)[C@]1(C)CCC[C@]2(C)[C@H]3C[C@H]4C(C(C)C)=C[C@]3(CC[C@H]21)[C@@H]1C(=O)CC[C@H](OCCC#N)[C@@H]14`, the growth in the assay with SK-MEL-2 melanoma was 86.6%; in the assay with EKVX NSCLC, 57.1%; with SN12C renal, 93.5%; in the assay on UO-31 renal, 71.1%; with TK-10 renal it was 94.8%; in the assay on ACHN renal, 87.5%. The growth in the assay on CAKI-1 renal is 68%; in the assay on A498 renal, 105%; in the assay with CCRF-CEM leukemia, 81.5%; in the assay with MOLT-4 leukemia, 48.6%; in the assay on SR leukemia, 58.9%; with RPMI-8226 leukemia, 68%. Besides, the growth is 99.2% with OVCAR-8 ovarian; 129% in the assay with OVCAR-5 ovarian; 77.3% with OVCAR-4 ovarian; 109% in the assay with SK-OV-3 ovarian; 67.3% in the assay with IGROV1 ovarian; 81.5% in the assay on OVCAR-3 ovarian. The growth in the assay on HS 578T breast was 79.9%; in the assay on NCI/ADR-RES ovarian, 77.8%.
As for `COc1ccc(C(O)c2cc3c(N)c(C(=O)Nc4cccc(Br)c4)sc3nc2C)cc1` (stereo not given), the growth with SK-MEL-2 melanoma is 33.9%; in the assay with EKVX NSCLC, 46.2%; with SN12C renal, 12.1%; in the assay on UO-31 renal it was 22.9%; with TK-10 renal it was 62.9%; in the assay on ACHN renal it was 19.8%. In addition, the growth in the assay on CAKI-1 renal was 13.5%; in the assay on A498 renal, -9.2% (active); in the assay on CCRF-CEM leukemia, 14.2%; with MOLT-4 leukemia it was 15.8%; in the assay with SR leukemia, 8.67% (active); with RPMI-8226 leukemia, 10.9%. For the same molecule, the growth was 13.1% in the assay on OVCAR-8 ovarian; 11.2% in the assay on OVCAR-5 ovarian; 39.7% in the assay on OVCAR-4 ovarian; 17.9% with SK-OV-3 ovarian; 11.4% in the assay on IGROV1 ovarian; 3.84% (active) with OVCAR-3 ovarian. Further, the growth with HS 578T breast is -6% (active); in the assay on NCI/ADR-RES ovarian it was 13.1%.
For `COc1ccc(C2=C(Nc3ccc(C(=O)Nc4ccccc4)cc3)C(=O)N(C)C2=O)cc1`, the growth in the assay on SK-MEL-2 melanoma is 85.1%; in the assay with EKVX NSCLC it was 96.8%; with SN12C renal it was 99.2%; with UO-31 renal, 71.8%; in the assay on TK-10 renal, 95.4%; with ACHN renal it was 89.9%. Besides, the growth in the assay on CAKI-1 renal was 80.9%; in the assay on A498 renal it was 116%; with CCRF-CEM leukemia, 85.4%; with MOLT-4 leukemia, 76.7%; in the assay with SR leukemia, 66.6%; in the assay on RPMI-8226 leukemia it was 82.1%. In addition, the growth with OVCAR-8 ovarian was 91.5%; in the assay with OVCAR-5 ovarian, 100%; with OVCAR-4 ovarian, 97.4%; in the assay with SK-OV-3 ovarian it was 74.9%; in the assay with IGROV1 ovarian, 97.7%; with OVCAR-3 ovarian, 109%. Moreover, the growth in the assay with HS 578T breast is 110%; in the assay with NCI/ADR-RES ovarian, 87%.
Consider `CCN(CC)Cc1cc(C=C2C(=O)NC(=S)NC2=O)cc(OC)c1O`, for which the growth in the assay with SK-MEL-2 melanoma was 119%; with EKVX NSCLC, 106%; with SN12C renal, 100%; in the assay with UO-31 renal, 90.1%; in the assay with TK-10 renal, 110%; in the assay with ACHN renal it was 107%. Moreover, the growth with CAKI-1 renal is 99.3%; in the assay with A498 renal it was 98.8%; in the assay with CCRF-CEM leukemia it was 104%; in the assay with MOLT-4 leukemia, 108%; in the assay on SR leukemia it was 109%; with RPMI-8226 leukemia it was 110%. In addition, the growth in the assay on OVCAR-8 ovarian was 113%; in the assay with OVCAR-5 ovarian it was 104%; in the assay on OVCAR-4 ovarian it was 122%; with SK-OV-3 ovarian, 111%; in the assay with IGROV1 ovarian it was 112%; in the assay on OVCAR-3 ovarian, 114%. Further, the results for the growth in the assay with HS 578T breast and in the assay with NCI/ADR-RES ovarian were 103% and 110%, respectively.
For the molecule `CN1C(=O)/C(=C\c2nc([P+](c3ccccc3)(c3ccccc3)c3ccccc3)c(N3CCOCC3)o2)SC1=S`, the growth with SK-MEL-2 melanoma was 71.5%; with EKVX NSCLC, 92.3%; in the assay on SN12C renal it was 68.4%; in the assay with UO-31 renal, 80.4%; in the assay with TK-10 renal it was 106%; in the assay with ACHN renal it was 102%. In addition, the growth in the assay on CAKI-1 renal was 91.5%; in the assay with A498 renal it was 85.6%; with CCRF-CEM leukemia, 19.9%; with MOLT-4 leukemia, 81.5%; with SR leukemia, 13.3%; in the assay with RPMI-8226 leukemia it was -21.1% (active). For the same molecule, the growth with OVCAR-8 ovarian was 96.4%; in the assay with OVCAR-5 ovarian it was 96.7%; in the assay on OVCAR-4 ovarian, 90.5%; with SK-OV-3 ovarian it was 108%; in the assay on IGROV1 ovarian it was 5.71% (active); in the assay on OVCAR-3 ovarian, 100%. The growth in the assay on HS 578T breast was 90.4%; in the assay with NCI/ADR-RES ovarian, 90.5%.
Turning to `Cn1cc(C(=O)c2nc(-c3c[nH]c4ccccc34)no2)c2cc(F)ccc21`, the growth is 26.9% in the assay on SK-MEL-2 melanoma; 57.5% in the assay with EKVX NSCLC; 59.5% with SN12C renal; 42.4% in the assay with UO-31 renal; 57.6% in the assay with TK-10 renal; 49.6% in the assay on ACHN renal. Also, the growth is 32.9% in the assay on CAKI-1 renal; 25.3% in the assay with A498 renal; 23.9% in the assay on CCRF-CEM leukemia; 38.9% in the assay on MOLT-4 leukemia; 11.2% with SR leukemia; 37.5% in the assay with RPMI-8226 leukemia. Also, the growth in the assay on OVCAR-8 ovarian was 49.3%; in the assay on OVCAR-5 ovarian, 68.3%; in the assay on OVCAR-4 ovarian it was 69.8%; in the assay with SK-OV-3 ovarian, 43.3%; in the assay with IGROV1 ovarian, 32.5%; in the assay with OVCAR-3 ovarian, 0.717% (active). Besides, the growth in the assay on HS 578T breast was 44.8%; in the assay with NCI/ADR-RES ovarian, 36.5%.
`CCNCCNc1cc(C2CCCCC2)c(C#N)c2nc3ccccc3n12`: the growth in the assay with SK-MEL-2 melanoma is 23.2%; with EKVX NSCLC, 36%; in the assay on SN12C renal, 12.8%; in the assay on UO-31 renal it was -41% (active); in the assay on TK-10 renal it was 27.2%; in the assay with ACHN renal it was -52.2% (active). Further, the growth with CAKI-1 renal is 25.1%; with A498 renal it was -25.1% (active); in the assay with CCRF-CEM leukemia, -28.6% (active); with MOLT-4 leukemia it was -7.01% (active); with SR leukemia, -10.4% (active); in the assay with RPMI-8226 leukemia, -13.9% (active). The growth is 26.2% with OVCAR-8 ovarian; 18.2% in the assay on OVCAR-5 ovarian; 28.3% with OVCAR-4 ovarian; 28.2% in the assay on SK-OV-3 ovarian; 7.32% (active) in the assay on IGROV1 ovarian; -67.9% (active) in the assay on OVCAR-3 ovarian. The results for the growth in the assay on HS 578T breast and in the assay with NCI/ADR-RES ovarian were -5.65% (active) and 35.5%, respectively.
